Screens deposited in PubChem by National Center for Advancing Translational Sciences (NCATS).
This is a sample that favours compounds with a hit; in the whole collection about 17% have one here.
HT1080NT lethal: kills 2HG-producing HT-1080-NT fibrosarcoma cells; AID 686970; HT-1080-NT fibrosarcoma viability, CellTiter-Glo ATP luminescence, 48 h; 1.6% of 360,000 active; Potency, µM (highest dose often 46.1 µM), for the others: top-dose activity, negative = less viability, actives largely listed as cytotoxic;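 further: NT is the 2HG producing partner of a matched IDH1 knockdown line; 0% = DMSO-treated cells and -100% = media-only wells without cells; nearly all actives have a fitted effect of over 55% in size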
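HT-1080-NT; 750 cells/well; 5% FBS RPMI; 48 h compound, 37 degrees C; CellTiter-Glo luminescence; curve fitting and curve-class assignment.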
TDP1 cell noCPT: qHTS for Inhibitors of human tyrosyl-DNA phosphodiesterase 1 (TDP1): qHTS in cells in absence of CPT. DT40 Tdp1-/- hTDP1 cells, no CPT, ATP luminescence, 48 h. Potency, µM (series often up to 46.2 µM), without a hit: top-dose activity change, negative = growth inhibition, most hits filed as inhibitors. 15% of 420,000 active. AID 686978, 2013; further: on the % scale 0 is the no-effect control and ±100 the full control effect; nearly all actives have a fitted effect of over 55% in size
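Luminescent ATP content (CellTiter-Glo) served as the growth readout. Knockout chicken DT40 cells expressing human TDP1 were exposed to compounds without camptothecin for a minimum 48 hr at 37 °C.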
DT40 TDP1 CPT: growth inhibition of DT40 Tdp1-/-;hTDP1 cells with camptothecin (screen for TDP1 inhibitors); 12% of 420,000 active; chicken DT40 Tdp1-/-;hTDP1 cells + 20 nM CPT, ATP luminescence, 48 h; Potency, µM (doses to about 46.2 µM), for inactives: at the top dose activity change, negative = growth inhibition, usual class: inhibitors; further: on the % scale 0 is the no-effect control and ±100 the full control effect; nearly all actives have a fitted effect of over 55% in size
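Chicken DT40 Tdp1-/- cells stably complemented with human TDP1 were seeded at 400 cells/well in medium containing 20 nM camptothecin, exposed to pin-transferred compounds, and grown at 37 °C for at least 48 hr. Viability was read as ATP luminescence.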
HepG2 tox: kills HepG2 cells in TGF-b inhibitor counter-screen; HepG2 CAGA-GFP viability, ATP luminescence, 18 h; Potency, µM (series often up to 46.1 µM), for the others: at the highest dose activity change, negative = cytotoxicity, hits mostly cytotoxic; 0.76% of 410,000 active
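HepG2 CAGA-GFP cells (1000/well, DMEM with 1% FBS) received compound, then TGF-beta at 500 pg/mL final, and were incubated 18 hours at 37 degrees C. Viability was read by CellTiter-Glo luminescence. Media-only wells were set as complete cell-killing and DMSO as no toxicity.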
HT1080 IDH1KD tx: kills HT-1080 cells with IDH1 knockdown; Potency, µM (titrated, usually from 46.1 µM), for the others: at the top dose activity, negative = toxicity, hits mostly cytotoxic; AID 686971; 2% of 360,000 active; HT-1080 IDH1 knockdown viability, ATP luminescence, 48 h;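 further: 0% = DMSO wells and -100% = cell-free medium wells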
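Knockdown cells (IDH1KD HT-1080) received compounds 2 h after plating at 750 cells/well and were kept 48 h at 37 °C in 5% FBS RPMI. A CellTiter-Glo luminescence read gave % activity for curve fitting.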
TGFb inhibitor: blocks TGF-b signaling; HepG2 CAGA-GFP TGF-b/SMAD3 reporter, GFP fluorescence, 18 h; TGF-beta stimulated, 500 pg/mL final; Potency, µM (top dose mostly 46.1 µM), for the others: at the top dose activity, negative = inhibition, hits mostly inhibitors; 1.2% of 410,000 active; further: on the % scale 0 is the no-effect control and ±100 the full control effect; nearly all actives have a fitted effect of over 65% in size
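Cell-based qHTS in HEPG2 carrying a CAGA-GFP Smad reporter; compounds added before 500 pg/mL final TGF-beta, 18 h incubation at 37 degrees C, GFP fluorescence quantified per cell by imaging cytometry.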
* hit, by the source's call; ? = inconclusive; · = no result shown. The call rests on the fitted dose curve; in most records, active means well fitted curve in the direction sought with a large enough effect; inconclusive means small, poorly fitted or top-dose-only effect, or another doubt; inactive means no such curve, though single readings can be large; an effect the other way counts as inactive or inconclusive. Potency means the concentration at half of the fitted maximal effect.

SMILES	HT1080NT lethal	TDP1 cell noCPT	DT40 TDP1 CPT	HepG2 tox	HT1080 IDH1KD tx	TGFb inhibitor
CCCCN(C=O)c1c(CC)nc2c(OCc3ccc(Cl)cc3Cl)cccn12	?	9.2µM*	21µM*	-56%	?	?
CCOc1ccccc1NC(=O)CC1Nc2cc(C)c(C)cc2NC1=O (stereo not drawn)	-2%	?	18µM*	-11%	-14%	0%
Cc1ncoc1C(=O)N1CCCC(N2CCN(c3ccccc3F)CC2)C1 (stereo not drawn)	-2%	14%	-3%	3%	0%	0%
O=C(CN(C1CCCCC1)C1CCCCC1)N1CCc2ccccc2C1	?	16µM*	?	-22%	?	?
c1ccc2c(C[C@@H]3CNCCN3CC3CCCCC3)cccc2c1	-18%	16µM*	15µM*	-85%	-10%	?
O=C(Nc1nnc([C@@H]2C[C@H](O)[C@@H](CO)O2)s1)c1c(F)cccc1F	29%	-4%	-2%	0%	0%	-4%
C/C(CC(=O)NCc1ccco1)=N\NC(=O)c1ccc(Cl)cc1Cl	-2%	-1%	14%	-15%	15%	10%
CCn1c(SCC(=O)N2CCCC2)nc2c(c1=O)SC(C)C2 (stereo not drawn)	8%	-19%	1%	-25%	3%	-26%
O=C(c1ccc(F)cc1)c1c[nH]c(C(=O)NCc2ccco2)c1	-5%	12µM*	?	-16%	-2%	3%
COc1ccc(CCNC(=S)NC(=O)c2cc(OC)c(OC)c(OC)c2)cc1OC	-6%	-13%	-16%	3%	-15%	2%
CCN(CC)c1cc2c(cc1F)c(=O)c(S(=O)(=O)c1ccccc1)cn2Cc1ccccc1	·	16µM*	15µM*	-3%	·	-5%
Cc1ccc2c(c1)C(=O)C(=O)N2Cc1ccc(OCCC(C)C)cc1	·	0.41µM*	0.41µM*	-5%	·	?
Cn1c(CCN2CCN(c3ccccn3)CC2)nc2cc(NC(=O)COc3ccc(Cl)cc3)ccc21	?	4.1µM*	18µM*	-17%	-30%	?
COc1ccc(/C=N/NC(=O)OC(C)(C)C)cc1OC	1%	-4%	2%	13%	1%	5%
COc1cc(NC(=O)CSc2nc3c(C)ccc(C)c3cc2C)c(C(=O)O)cc1OC	5%	0.37µM*	-7%	0%	-3%	13%
COc1ccc(CNC(=O)C(c2ccco2)N(C(=O)c2ccccn2)c2ccccc2)cc1 (stereo not drawn)	0%	23µM*	10µM*	-2%	-8%	-13%
CN(C)S(=O)(=O)c1cccc(NC(=O)COc2ccc(C(=O)c3ccccc3)cc2)c1	?	16µM*	18µM*	22µM*	?	-33%
CC(C)c1ccc(NC(=O)c2ccc(F)c(S(=O)(=O)N3CCc4ccccc43)c2)cc1	·	7.3µM*	5.2µM*	-15%	·	-25%
O=C(CSc1nnnn1-c1ccccc1)Nc1ncc(Cc2ccccc2Cl)s1	10%	5%	8%	-1%	6%	4%
COCC(=O)OCC(=O)N1N=C(c2ccc(Cl)cc2)CC1c1ccco1 (stereo not drawn)	-7%	-29%	-25%	-15%	-3%	?
COc1ccc(NC(=O)COc2cccc(C(F)(F)F)c2)cn1	-3%	?	-4%	22%	6%	26%
O=C(O)CCSCC(=O)c1ccc2c(c1)OCCO2	-5%	-20%	-21%	-15%	-2%	-14%
